# Cav3 T inh = inhibitors of human Cav3.2 T-type calcium channel. O95180. Cav3.2-expressing cells, Fluo-4 calcium fluorescence FDSS; hits give low values. B-score at 10 µM. 100,000 compounds, 4% hits. AID 449739;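 active = single-dose well whose peak fluorescence ratio is a statistical outlier from its plate by either plate-standardised score or position-corrected B-score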
# CYP2C19 inh = human CYP2C19 inhibition; AID 778; P33261; 96,000 compounds, 21% hits; inhibition, % at 5 µM; CYP2C19 Supersomes, luciferin-H EGE luminescence, 30 min;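 active = CYP2C19 inhibition above a set limit at 5 µM in the primary screen, cut at about 50% in these data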;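 note: plate controls were negative control wells for no effect and 2.5 mM tranylcypromine positive control for full effect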
# Target sequence (P33261 whole entry, looked up): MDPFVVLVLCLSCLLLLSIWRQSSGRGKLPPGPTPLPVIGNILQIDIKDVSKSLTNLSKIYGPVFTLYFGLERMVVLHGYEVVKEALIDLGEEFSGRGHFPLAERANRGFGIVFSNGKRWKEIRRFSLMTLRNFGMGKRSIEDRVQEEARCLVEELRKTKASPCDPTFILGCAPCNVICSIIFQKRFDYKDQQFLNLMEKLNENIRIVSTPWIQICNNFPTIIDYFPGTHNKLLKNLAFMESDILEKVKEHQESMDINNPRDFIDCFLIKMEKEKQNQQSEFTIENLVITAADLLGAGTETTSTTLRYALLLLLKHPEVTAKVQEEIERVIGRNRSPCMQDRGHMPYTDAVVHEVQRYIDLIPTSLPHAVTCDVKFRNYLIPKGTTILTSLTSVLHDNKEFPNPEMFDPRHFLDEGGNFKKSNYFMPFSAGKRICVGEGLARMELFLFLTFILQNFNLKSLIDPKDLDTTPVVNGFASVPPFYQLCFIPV
# CYP2C9 inhib = inhibitors of human CYP2C9; CYP2C9 Supersomes, luciferin-H conversion, luminescence; inhibition, % at 5 µM; 96,000 compounds, 20% hits;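 active = blocking of liver enzyme CYP2C9 beyond about 50% at 5 µM, limit read from the data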
# CYP2C9 act = activators of human CYP2C9 | AID 1024 | 96,000 compounds, 1.4% hits | recombinant CYP2C9, luciferin-H conversion, luminescence; hits give high values; factor 1 = untreated enzyme, 0 = blocked | P11712 | activation factor at 5 µM;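 active = activation factor of 2 or more for CYP2C9 at a 5 µM dose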;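 note: 0 = sulfaphenazole-blocked wells and 1 = vehicle-only wells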
# CYP2C19 activ = increases human CYP2C19 enzyme activity | activation factor at 5 µM | 96,000 tested, under 10 active | P33261 | recombinant CYP2C19, luciferin-H EGE luminescence; hits give high values; 0 = fully inhibited enzyme, 1 = untreated enzyme;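 active = activation factor of at least 2 at 5 µM in the primary screen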;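 note: 0 = wells with 2.5 mM tranylcypromine and 1 = vehicle-only wells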
# * hit, by the source's call; x = not tested or not shown. Rows were chosen to be rich in hits. Some 27% of all compounds tested hit in one or more screens of this group.
SMILES,Cav3 T inh,CYP2C19 inh,CYP2C9 inhib,CYP2C9 act,CYP2C19 activ
Cn1cc([N+](=O)[O-])c(C(=O)Nc2ccn(Cc3c(F)c(F)cc(F)c3F)n2)n1,-0.0786,13.7,-63.4,1.6,0.9
CC(/C=N/Nc1nnc2c(n1)[nH]c1ccccc12)=C\c1ccco1,0.32,79.9*,-5.1,1.1,0.2
O=C(C[n+]1cc2ccccc2c2ccccc21)c1ccccc1,-0.159,55.3*,72.4*,0.3,0.4
Cc1nc(-c2ccccc2)sc1C(=O)CSc1ccc(Cl)cc1,x,4.2,76.9*,0.2,1
CCN1C(=O)c2ccc(C(=O)NCc3ccc4c(c3)OCO4)cc2C1=O,-0.697,x,x,x,x
COC(=O)c1c(NC(=O)c2ccco2)sc(C(=O)N(C)C)c1C,-0.785,x,x,x,x
Cc1ccc(C(=O)Nc2cccc(C(F)(F)F)c2)cc1Nc1ncnc2nc[nH]c12,0.0396,x,x,x,x
CC(CCc1ccccc1)NC(=O)CN1CCN(Cc2ccccc2)C1=O (stereo unspecified),0.13,8.2,22.9,0.8,0.9
Cc1cc(Cl)ccc1NC(=S)NCc1cccs1,-0.719,97.4*,63.1*,0.4,0
CC(=O)c1ccc(NC(=O)CSc2nccn2CCc2ccccc2)cc1,-0.144,52.7*,45.4,0.5,0.5
Cc1cccc(C)c1NS(=O)(=O)c1c(C)[nH]c(=O)[nH]c1=O,0.0613,-14.8,5.0,0.9,1.1
CSc1nc(N)nc(SCC(=O)c2ccccc2)c1C#N,x,4.1,24.6,0.8,1
Oc1sc(C=Nc2ccccc2)c2ccccc12,-5.08*,44.2,7.0,0.9,0.6
NC(=O)C1=C[C@@H](c2csc3ccccc23)C[C@@H](OCCCCO)O1,1.21,x,x,x,x
CCN(CC)CCNC(=O)C(C)c1nn(CC)c(=O)c2ccccc12 (stereo unspecified),0.0389,x,x,x,x
COc1cccc(NC(=O)COC(=O)c2c3c(nc4ccccc24)CCC(C)C3)c1 (stereo unspecified),-2.57,45.0,56.1*,0.4,0.6
O=C(C(Cc1ccccc1)n1cccc1)N1CCc2ccccc21 (stereo unspecified),-6.22*,6.7,19.1,0.8,0.9
CCCOc1cccc(NC(=O)c2c(-c3ccccc3)noc2C)c1,-4.85*,27.7,16.4,0.8,0.7
Oc1c(Cl)cc(Cl)cc1/C=N/c1nccs1,-9.33*,-2.4,10.6,0.9,1
CCN1C(=O)C(CC(=O)Nc2ccc(OC)cc2)N(Cc2cccnc2)C1=S (stereo unspecified),0.579,64.9*,3.1,1,0.4
Brc1ccc(CSc2nnc(-c3ccccn3)n2Cc2ccco2)cc1,-5.11*,48.4,87.3*,0.1,0.5
Cc1nc(C(=O)NCc2ccccc2)sc1C1(C)CC(c2ccccc2)=NO1 (stereo unspecified),-2.7,x,x,x,x
COc1cccc(N(CC(=O)NCCSc2ccccc2)S(C)(=O)=O)c1,0.276,93.4*,56.0*,0.4,0.1
CC(=O)Nc1ccc2c(c1)C(=O)N(c1ccc(C)cc1)C2=O,-0.0877,18.3,37.9,0.6,0.8
CCCOc1cccc(NC(=O)c2cc(C)oc2C)c1,-2.16,16.0,9.4,0.9,0.8
SMILES,Cav3 T inh,CYP2C19 inh,CYP2C9 inhib,CYP2C9 act,CYP2C19 activ
CCOc1ccc(Nc2nc(Cc3nnc(SCC(=O)NCC4CCCO4)n3C)cs2)cc1 (stereo unspecified),x,14.1,36.6,0.6,0.9
c1ccc(N2CCCCC2)c(NC2=NCCC2)c1,0.354,5.8,18.0,0.8,0.9
Cc1ccc(N(C(=O)Cn2nnc3ccccc32)C(C(=O)NCc2ccco2)c2ccc(C)o2)cc1 (stereo unspecified),-4.3*,39.3,17.9,0.8,0.6
OC(CCN1CCOCC1)(c1ccc(Cl)cc1)C1CCCCC1 (stereo unspecified),-2.93,10.0,21.9,0.8,0.9
CCOc1ccccc1N1CCN(Cc2ccc(OC)c(OC)c2OC)CC1,0.0654,x,x,x,x
CCOC(=O)C1CCCN(S(=O)(=O)c2cc(Br)cc3c2N(C(=O)C2CC2)CC3)C1 (stereo unspecified),0.372,38.3,-192.9,2.9*,0.6
Cc1c(CN(C)C)c2c(n1Cc1ccccc1)C(=O)c1ccccc1-2,-0.056,-0.8,-4.8,1,1
O=C(CCCCCN1C(=O)c2ccccc2C1=O)NCc1ccccn1,0.268,-2.3,0.3,1,1
CCOC(=O)c1cc2cc(CC(=O)c3ccc(OCC)cc3O)ccc2o1,-0.465,69.0*,54.2*,0.5,0.3
O=C(NCCc1c[nH]c2ccccc12)[C@@H]1C[C@H]1[C@@H](NP(=O)(c1ccccc1)c1ccccc1)c1ccccc1,-3.86,x,x,x,x

# Compound activity: PubChem BioAssay, several laboratories
